This is an account of results in PubChem BioAssay AID463173 (ICCB-Longwood Screening Facility, Harvard Medical School, 2010).

The campaign covered roughly 52,000 compounds. About 1,700 (3.3%) were called active. The full list was thinned out, with actives kept by preference. Values without a mark were called inactive. Cut-off read from the data, not from the text of the source: active = survival mostly below about 52% (no sharp cut-off); inactive = mostly above about 56%.

The test system of this assay is Wild type. Description: growth inhibition of S. aureus wild type versus tarO mutant, primary screen, teichoic acid synthesis inhibitors, RN4220, OD600 (AID 463173). The settings on record: S. aureus RN4220 wild type/DeltatarO growth, OD600, 18 h, stronger effect = lower value, screened at 18.75 µg/mL (by protocol).
Turning to `CCCN1CCN(C(=O)Cn2ncc3c4ccccc4n(Cc4cccc(Cl)c4)c3c2=O)CC1`, the survival was 80%.
For `O=C(Nc1nnc(S(=O)(=O)N2CCCCCC2)s1)c1ccccc1` the value was 48%; for `Cc1cccc(N2CCN(C(=O)c3cc(S(=O)(=O)N4CCC(C)CC4)cn3C)CC2)c1C`, 49%; for `COC(=O)Cn1c(SCCOc2ccccc2Cl)nc2ccccc21`, 81%.
For `CC(Oc1ccc(F)cc1)C(=O)N1CCC(c2nc3ccccc3s2)CC1` (stereo not given) the value was 80%.
Turning to `COc1cc(OC)cc(C(=O)Nc2ccc(S(=O)(=O)N3CCCCC3c3cccnc3)cc2)c1` (stereo not given), the survival was 71%.
Next, `O=C(CSc1nnc2[nH]c(=O)cc(-c3ccccc3)n12)Nc1ccc(F)cc1F`: 94%.
Next, `CCc1cccc(NC(=O)Cn2c(C(=O)OC)cc3occc32)c1`: 83%; `COc1ccc(C2(CNC(=O)C(=O)Nc3ccc(C)c(Cl)c3)CCCC2)cc1OC`: 83%.
For `COc1ccc(O)c(C2Nc3ccccc3-n3c(-c4ccccc4)c4c(=O)n(C)c(=O)n(C)c4c32)c1` (stereo not given) the value was -6% (active); for `Cc1nc2nc(NCc3ccc(Br)cc3)[nH]n2c(=O)c1Cc1ccccc1`, 63%.
In the case of `Nc1cccc(Cl)c1N1CCOCC1`, the survival was 110%.
On to `CC(C)CSc1oc(-c2ccco2)nc1S(=O)(=O)c1ccc(Br)cc1`, for which the survival was 27% (active).
Next, `CSc1ncc(C(=O)N2CCN(c3cccc(Cl)c3)CC2)c(C)n1`: -3% (active); `O=C(CSc1nc2c(c(=O)[nH]1)CN(Cc1ccc3c(c1)OCO3)CC2)Nc1ccccc1Cl`: 81%; `COc1ccccc1NC(=O)C1=C(C)Nc2c(C(=O)Nc3cccc(C)c3)cnn2C1c1ccccc1C` (stereo not given): 69%.
`O=C1CC(c2nnc(Cc3cccc(Cl)c3)o2)CN1c1ccccc1` (stereo not given): the survival is 113%.
`CCc1ccc(OCC(=O)Nc2ccc3c(c2)c2ccccc2n3CC)cc1`: the survival is 69%.
Consider `CCC(C(=O)OC(C)C)n1cnc2sc3c(c2c1=O)CCC(C)C3` (stereo not given), for which the survival is 71%.
For `Cc1cccc(NC(c2nnc(-c3ccccc3)o2)c2ccc(F)cc2Cl)c1C` (stereo not given) the value was 55%; for `Cc1c(Cl)cccc1NS(=O)(=O)c1ccc2[nH]cc(C(=O)NC3CCCC3)c(=O)c2c1`, 11% (active); for `O=C(Cn1ccc2cc(S(=O)(=O)N3CCCCC3)ccc21)NCc1cccc(Cl)c1`, 128%.
Next, `O=C(c1cccc(Cl)c1)N1CCC(c2nc3c(nnn3Cc3ccc(F)cc3F)c(=O)[nH]2)CC1`: 9% (active); `O=C(CSc1nc2ccsc2c(=O)n1-c1ccc(Br)cc1)NCc1ccccc1`: 80%; `Cc1nn(-c2ccccc2)c(OC(=O)C(C)(C)C)c1Sc1ccccc1`: 51%.
